# Data reported in PubChem BioAssay (NCI).
# Compounds without any hit were thinned out: in the full panel of roughly 79,000, 15% have a hit. Unmarked numbers belong to inactive results. Calls of active or inactive are those of the source. No stated cut-off is given here; in the data, active means growth inhibition above about 70%; inactive means the rest.
# Assay: NCI Yeast Anticancer Drug Screen. Data for the cln2 rad14 strain (AID 165);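 further: 0% = growth equal to vehicle treated cultures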
# Details: S. cerevisiae cln2 rad14 strain, at 50.0 µM (retest, dose inferred, filed as 5.0), stronger effect = higher value
# Method in brief: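 Compounds are applied to the cln2 rad14 yeast strain, and growth is then compared with that of vehicle-treated cultures to give inhibition.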
row,Compound,growth inhibition
1,CCCCCCCCCCCCCCCCCO,-5%
2,COc1cc(C(c2cc3c(cc2O)OCO3)N2CCOCC2)cc(OC)c1OC (centres undefined),8%
3,O=C1OCc2cccc3cccc1c23,38%
4,CSC(=S)NNC(C)c1nccc2ccccc12 (centres undefined),97% (active)
5,N#Cc1c(Cl)nc2ccccc2c1N=[N+]=[N-],8%
6,CC(C)(C)CC(C)(C)c1ccc(OCCSC(=N)N)cc1,99% (active)
7,COC1CCC(O)C(CO)O1 (centres undefined),99% (active)
8,CC(=O)N(C1=C(Cl)C(=O)c2ccccc2C1=O)c1ccc(Cl)cc1,99% (active)
9,Cc1nc(N2N=C(c3ccc(Cl)cc3)CCC2=O)sc1[N+](=O)[O-],46%
10,Cn1c2c(c3ccccc31)CCN1C[C@@H]3CCCC[C@H]3C[C@@H]21,-6%
11,Cn1cc(NC(=O)Nc2cc(C(=O)Nc3cc(C(=O)Nc4ccc5cc(S(=O)(=O)O)cc(S(=O)(=O)O)c5c4)n(C)c3)n(C)c2)cc1C(=O)Nc1cc(C(=O)Nc2ccc3cc(S(=O)(=O)O)cc(S(=O)(=O)O)c3c2)n(C)c1,99% (active)
12,CC(=O)Oc1c(Cl)cc(Cl)cc1C(c1cc(Cl)cc(Cl)c1OC(C)=O)C(Cl)(Cl)Cl,2%
13,CCCCCc1ccc2cc(C(=O)O)[nH]c2c1,59%
14,C/C(=N/O)c1cc([N+](=O)[O-])c(O)cc1O,44%
15,CCOC(=O)CNC(=O)Sc1ccc(C(C)(C)C)cc1C,84% (active)
16,S=C(N/N=C1\C=Cc2ccccc2C1)N/N=C1\C=Cc2ccccc2C1,4%
17,Cc1cccc(Nc2c3c(nc4ccccc24)CCCCC3)c1,53%
18,Cc1ccc(NS(=O)(=O)c2ccc(C)cc2)cc1,68%
19,CCOC(=O)C(=CNC(=S)Nc1c(CC)cccc1C(C)(C)C)C(=O)OCC,52%
20,COC1/C=C/OC2(C)Oc3c(C)c(OC(C)=O)c4c(c3C2=O)C(=O)C=C(NC(=O)/C(C)=C\C=C\C(C)C(O)C(C)C(O)C(C)C(OC(C)=O)C1C)C4=O (centres undefined),96% (active)
21,O=C(O)c1ccc(/C=C2\COc3ccccc3C2=O)cc1,80% (active)
22,Cc1c2c(c(C)c3ccncc13)S(=O)(=O)c1ccccc1-2,36%
23,Oc1c(Cl)cc(Cl)c2cccnc12,98% (active)
24,Cc1ccc(S(=O)(=O)Nc2ccc3c(c2)C(=O)c2ccccc2-3)cc1,89% (active)
